# Test results reported in ChEMBL document CHEMBL2218924, “A broad activity screen in support of a chemogenomic map for kinase signalling research and drug discovery” (Biochem J, 2013).
# Tests used:
# [1] = target: G protein-coupled receptor kinase 5 (Homo sapiens) (UniProt P34947); settings: at 1 µM
# [2] = target: G protein-coupled receptor kinase 6 (Homo sapiens) (UniProt P43250); settings: at 1 µM
# [3] = target: Vascular endothelial growth factor receptor 3 (Homo sapiens) (UniProt P35916); settings: at 10 µM
# [4] = target: Macrophage colony-stimulating factor 1 receptor (Homo sapiens) (UniProt P07333); settings: at 1 µM
# [5] = target: Macrophage colony-stimulating factor 1 receptor (Homo sapiens) (UniProt P07333); settings: at 10 µM
# [6] = target: Tyrosine-protein kinase Fyn (Homo sapiens) (UniProt P06241); settings: at 1 µM
# [7] = target: Tyrosine-protein kinase Fyn (Homo sapiens) (UniProt P06241); settings: at 10 µM
# [8] = target: T1, Mitogen-activated protein kinase kinase kinase kinase 2 (Homo sapiens) (UniProt Q12851); settings: at 1 µM
# T1 sequence (whole entry): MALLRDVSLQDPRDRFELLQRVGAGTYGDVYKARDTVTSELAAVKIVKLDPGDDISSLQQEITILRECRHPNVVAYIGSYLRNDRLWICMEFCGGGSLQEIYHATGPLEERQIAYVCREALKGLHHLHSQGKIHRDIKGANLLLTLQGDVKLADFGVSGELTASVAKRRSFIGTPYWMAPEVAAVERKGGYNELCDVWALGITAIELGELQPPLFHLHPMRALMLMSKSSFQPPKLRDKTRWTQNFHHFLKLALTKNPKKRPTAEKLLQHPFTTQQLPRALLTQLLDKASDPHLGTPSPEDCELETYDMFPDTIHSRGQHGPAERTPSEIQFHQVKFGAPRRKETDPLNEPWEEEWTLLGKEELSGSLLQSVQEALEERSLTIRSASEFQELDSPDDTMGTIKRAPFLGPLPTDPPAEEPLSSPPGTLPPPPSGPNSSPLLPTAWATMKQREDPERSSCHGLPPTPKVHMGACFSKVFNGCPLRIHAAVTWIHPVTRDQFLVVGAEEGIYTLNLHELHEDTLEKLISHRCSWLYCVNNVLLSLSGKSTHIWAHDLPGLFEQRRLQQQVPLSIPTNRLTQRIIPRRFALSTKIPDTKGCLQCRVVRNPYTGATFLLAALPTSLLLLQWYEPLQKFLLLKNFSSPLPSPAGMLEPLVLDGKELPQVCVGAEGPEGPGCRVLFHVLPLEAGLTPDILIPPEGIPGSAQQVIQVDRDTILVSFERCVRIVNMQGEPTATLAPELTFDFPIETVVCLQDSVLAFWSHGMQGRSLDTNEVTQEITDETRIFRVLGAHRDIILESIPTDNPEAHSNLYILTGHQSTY
# [9] = target: T1, Mitogen-activated protein kinase kinase kinase kinase 2 (Homo sapiens); settings: at 10 µM
# [10] = target: G protein-coupled receptor kinase 5 (Homo sapiens) (UniProt P34947); settings: at 10 µM
# Chain of Tyrosine-protein kinase Fyn (Homo sapiens) (P06241 2-537 limits assumed): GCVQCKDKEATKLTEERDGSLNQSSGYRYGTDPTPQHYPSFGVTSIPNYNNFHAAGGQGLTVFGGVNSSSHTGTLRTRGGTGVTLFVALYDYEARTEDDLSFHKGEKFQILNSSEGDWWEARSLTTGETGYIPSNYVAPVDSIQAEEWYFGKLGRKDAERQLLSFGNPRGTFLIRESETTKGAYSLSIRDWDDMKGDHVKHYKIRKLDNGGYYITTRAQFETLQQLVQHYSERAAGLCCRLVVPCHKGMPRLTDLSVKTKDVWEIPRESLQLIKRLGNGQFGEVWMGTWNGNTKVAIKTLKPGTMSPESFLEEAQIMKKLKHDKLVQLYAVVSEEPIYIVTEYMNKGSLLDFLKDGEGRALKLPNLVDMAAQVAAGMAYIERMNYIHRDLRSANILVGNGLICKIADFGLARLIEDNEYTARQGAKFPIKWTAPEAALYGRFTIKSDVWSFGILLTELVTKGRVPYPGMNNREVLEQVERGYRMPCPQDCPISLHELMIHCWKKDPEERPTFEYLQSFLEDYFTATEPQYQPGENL
# Chain of G protein-coupled receptor kinase 6 (Homo sapiens) (P43250 whole entry, looked up): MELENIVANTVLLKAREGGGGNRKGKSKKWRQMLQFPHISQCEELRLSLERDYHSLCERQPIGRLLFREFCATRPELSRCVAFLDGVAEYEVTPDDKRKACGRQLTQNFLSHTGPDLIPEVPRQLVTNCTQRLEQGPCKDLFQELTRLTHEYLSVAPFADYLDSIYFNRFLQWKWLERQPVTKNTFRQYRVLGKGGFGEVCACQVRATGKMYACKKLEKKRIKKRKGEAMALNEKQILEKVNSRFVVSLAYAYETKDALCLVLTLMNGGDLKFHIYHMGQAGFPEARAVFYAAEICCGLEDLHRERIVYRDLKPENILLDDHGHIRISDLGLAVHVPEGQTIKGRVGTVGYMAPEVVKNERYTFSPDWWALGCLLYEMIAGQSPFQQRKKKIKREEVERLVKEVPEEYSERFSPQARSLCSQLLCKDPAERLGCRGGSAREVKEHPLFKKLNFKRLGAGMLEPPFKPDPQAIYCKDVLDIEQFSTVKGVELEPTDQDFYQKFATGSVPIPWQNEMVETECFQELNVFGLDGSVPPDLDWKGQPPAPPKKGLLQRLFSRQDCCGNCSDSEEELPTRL
# Chain of Vascular endothelial growth factor receptor 3 (Homo sapiens) (P35916 whole entry): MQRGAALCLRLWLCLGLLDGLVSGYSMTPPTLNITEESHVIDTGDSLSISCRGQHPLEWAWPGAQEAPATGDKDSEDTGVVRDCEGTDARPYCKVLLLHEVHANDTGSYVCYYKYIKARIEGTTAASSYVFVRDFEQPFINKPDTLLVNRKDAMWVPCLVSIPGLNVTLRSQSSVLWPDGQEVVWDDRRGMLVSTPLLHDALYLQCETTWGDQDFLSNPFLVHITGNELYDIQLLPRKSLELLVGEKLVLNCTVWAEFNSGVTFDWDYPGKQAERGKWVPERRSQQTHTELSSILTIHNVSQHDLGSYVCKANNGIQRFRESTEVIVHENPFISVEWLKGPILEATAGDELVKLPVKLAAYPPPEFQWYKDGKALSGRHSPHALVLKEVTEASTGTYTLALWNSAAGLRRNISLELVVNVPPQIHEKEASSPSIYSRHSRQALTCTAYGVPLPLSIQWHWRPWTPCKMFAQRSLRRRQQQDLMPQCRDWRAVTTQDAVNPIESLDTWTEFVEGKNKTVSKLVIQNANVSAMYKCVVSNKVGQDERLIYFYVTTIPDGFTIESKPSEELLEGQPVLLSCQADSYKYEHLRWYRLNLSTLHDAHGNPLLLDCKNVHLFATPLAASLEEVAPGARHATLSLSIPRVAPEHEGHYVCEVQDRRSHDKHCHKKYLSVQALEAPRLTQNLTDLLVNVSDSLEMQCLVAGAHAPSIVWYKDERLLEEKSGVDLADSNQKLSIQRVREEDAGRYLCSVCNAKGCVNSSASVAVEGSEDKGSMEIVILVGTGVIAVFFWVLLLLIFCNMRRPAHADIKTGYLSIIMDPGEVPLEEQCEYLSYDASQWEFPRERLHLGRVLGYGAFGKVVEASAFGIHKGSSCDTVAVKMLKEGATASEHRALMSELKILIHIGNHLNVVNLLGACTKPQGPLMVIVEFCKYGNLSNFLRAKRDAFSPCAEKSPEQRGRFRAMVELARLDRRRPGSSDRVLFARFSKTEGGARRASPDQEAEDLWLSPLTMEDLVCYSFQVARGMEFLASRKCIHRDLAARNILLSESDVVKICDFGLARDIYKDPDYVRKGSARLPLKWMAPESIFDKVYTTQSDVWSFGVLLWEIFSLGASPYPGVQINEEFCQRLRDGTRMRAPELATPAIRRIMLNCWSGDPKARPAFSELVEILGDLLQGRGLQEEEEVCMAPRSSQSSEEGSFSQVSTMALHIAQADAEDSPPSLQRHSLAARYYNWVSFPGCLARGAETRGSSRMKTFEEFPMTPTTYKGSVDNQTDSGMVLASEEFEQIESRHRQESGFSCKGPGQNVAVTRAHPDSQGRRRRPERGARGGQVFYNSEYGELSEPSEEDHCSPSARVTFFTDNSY
# Chain of G protein-coupled receptor kinase 5 (Homo sapiens) (P34947 whole entry, looked up): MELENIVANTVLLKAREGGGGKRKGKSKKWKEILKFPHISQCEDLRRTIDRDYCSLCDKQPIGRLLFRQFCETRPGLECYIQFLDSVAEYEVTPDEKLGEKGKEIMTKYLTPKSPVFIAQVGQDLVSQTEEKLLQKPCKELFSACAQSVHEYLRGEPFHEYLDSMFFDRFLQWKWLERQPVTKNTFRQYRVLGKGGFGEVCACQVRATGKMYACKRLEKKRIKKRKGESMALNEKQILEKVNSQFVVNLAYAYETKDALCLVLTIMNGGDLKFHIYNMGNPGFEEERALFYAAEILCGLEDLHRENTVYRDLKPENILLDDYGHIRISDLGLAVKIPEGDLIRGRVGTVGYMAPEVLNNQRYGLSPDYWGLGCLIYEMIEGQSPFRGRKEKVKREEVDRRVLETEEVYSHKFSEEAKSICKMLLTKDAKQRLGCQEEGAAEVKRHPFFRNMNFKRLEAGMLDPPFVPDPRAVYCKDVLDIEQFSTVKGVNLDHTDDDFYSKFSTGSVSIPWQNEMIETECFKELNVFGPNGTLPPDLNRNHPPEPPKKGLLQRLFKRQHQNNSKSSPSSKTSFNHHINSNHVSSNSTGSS
# Chain of Macrophage colony-stimulating factor 1 receptor (Homo sapiens) (P07333 whole entry): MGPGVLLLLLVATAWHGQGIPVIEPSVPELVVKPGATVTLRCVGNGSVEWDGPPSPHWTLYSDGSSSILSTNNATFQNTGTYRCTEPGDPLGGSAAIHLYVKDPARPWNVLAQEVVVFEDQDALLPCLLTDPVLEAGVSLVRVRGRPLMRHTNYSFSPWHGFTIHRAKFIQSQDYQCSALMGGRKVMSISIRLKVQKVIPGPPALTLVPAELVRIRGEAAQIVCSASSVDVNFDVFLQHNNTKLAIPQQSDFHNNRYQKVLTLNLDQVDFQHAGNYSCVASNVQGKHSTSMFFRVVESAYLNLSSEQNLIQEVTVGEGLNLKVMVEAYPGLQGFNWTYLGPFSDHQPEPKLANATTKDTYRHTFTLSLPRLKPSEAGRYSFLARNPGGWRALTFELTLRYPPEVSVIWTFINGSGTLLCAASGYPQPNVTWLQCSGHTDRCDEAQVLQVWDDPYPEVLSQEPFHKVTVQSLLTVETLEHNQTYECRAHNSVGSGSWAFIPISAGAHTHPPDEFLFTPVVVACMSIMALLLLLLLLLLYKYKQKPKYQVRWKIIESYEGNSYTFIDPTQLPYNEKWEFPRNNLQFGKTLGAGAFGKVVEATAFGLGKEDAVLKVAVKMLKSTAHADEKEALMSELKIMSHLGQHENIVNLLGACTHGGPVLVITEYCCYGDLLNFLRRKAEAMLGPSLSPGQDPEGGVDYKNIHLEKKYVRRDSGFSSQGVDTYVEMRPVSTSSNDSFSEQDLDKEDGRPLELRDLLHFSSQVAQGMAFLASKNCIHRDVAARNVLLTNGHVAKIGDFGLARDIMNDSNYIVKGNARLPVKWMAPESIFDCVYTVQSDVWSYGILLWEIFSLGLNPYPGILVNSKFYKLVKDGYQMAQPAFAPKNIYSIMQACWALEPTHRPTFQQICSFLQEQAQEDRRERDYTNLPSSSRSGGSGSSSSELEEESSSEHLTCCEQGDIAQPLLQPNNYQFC
SMILES,residual activity [1] [%],residual activity [2] [%],residual activity [3] [%],residual activity [4] [%],residual activity [5] [%],residual activity [6] [%],residual activity [7] [%],residual activity [8] [%],residual activity [9] [%],residual activity [10] [%]
Cn1sc(=O)n(Cc2ccccc2)c1=O,88,88,,,,,,,,
O=[N+]([O-])/C=C/c1ccc2c(c1)OCO2,106,105,95,87,100,105,92,92,86,91
COc1ccc2c(c[n+](C)c3c4cc5c(cc4ccc23)OCO5)c1OC,,96,62,87,74,92,63,,72,82
c1cc(-c2cnn3cc(-c4ccc(OCCN5CCCCC5)cc4)cnc23)ccn1,,101,0,3,1,11,1,10,1,
COC(=O)[C@@]1(O)C[C@H]2O[C@]1(C)n1c3ccccc3c3c4c(c5c6ccccc6n2c5c31)C(=O)NC4,40,36,1,2,1,4,0,0,1,5
O=C1NC(=O)C(c2cn(CCCO)c3ncccc23)=C1c1cnccn1,100,,,,,,,,,
O=c1[nH]c2ccccc2n1C1CCN(Cc2ccc(-c3nc4cc5[nH]cnc5cc4nc3-c3ccccc3)cc2)CC1,103,100,59,55,51,95,72,101,80,85
O=C(c1cc2cc(O)ccc2[nH]1)c1cc2cc(O)ccc2[nH]1,79,,,,,,,,,
Nc1nc(Nc2ccc(S(N)(=O)=O)cc2)nn1C(=S)Nc1c(F)cccc1F,77,,,,,,,,,
Cc1ccc(NC2=CC(=O)c3sc(C)nc3C2=O)cc1,93,96,,,,,,,,
COc1cc(OC)c(/C=C2\C(=O)Nc3ccccc32)c(OC)c1,101,89,74,87,69,70,68,95,86,99
